The structures appear in SMILES notation. Calls of active or inactive are those of the source. The rule behind the calls is not given here.

The target in the assay is Pantothenate synthetase (Mycobacterium tuberculosis (strain ATCC 25618 / H37Rv)) (UniProt P9WIL5). Put plainly: Coupled enzyme confirmation of inhibitors against recombinant Mtb PanC (AID 375).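 Note: 0% = full reaction with vehicle and 100% = no enzyme background.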 Particulars: coupled enzyme assay; at 10 µM, stronger effect = higher value.
Chain of Pantothenate synthetase (Mycobacterium tuberculosis (strain ATCC 25618 / H37Rv)) (P9WIL5 whole entry, looked up): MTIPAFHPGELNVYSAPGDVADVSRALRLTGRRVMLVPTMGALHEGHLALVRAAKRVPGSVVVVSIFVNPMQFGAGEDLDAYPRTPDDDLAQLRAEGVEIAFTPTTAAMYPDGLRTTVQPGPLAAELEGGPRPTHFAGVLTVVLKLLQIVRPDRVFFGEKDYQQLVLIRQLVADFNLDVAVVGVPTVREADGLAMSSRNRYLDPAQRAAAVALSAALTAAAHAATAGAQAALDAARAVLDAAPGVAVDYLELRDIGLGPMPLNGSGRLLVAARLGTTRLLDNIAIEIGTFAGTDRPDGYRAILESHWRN
Take `CCOC(=O)c1c(NC(=O)c2ccoc2C)sc2c1CCC2`: the inhibition is 7% (inactive).
Then `COc1ccc(N2CCN(CCCNC(=O)C3CCCN(S(=O)(=O)c4cnc[nH]4)C3)CC2)cc1` (stereo not given), with 0% (inactive).
Then `CC(NC(=O)Cc1cccs1)c1ccc2c(c1)OCO2` (stereo not given), with 0% (inactive); and `Cc1cc(=O)n(CCO)c(O)c1C#N`, with 0% (inactive); and `Cc1ccc(N(C(C)C(=O)Nc2ccc(S(=O)(=O)N3CCOCC3)cc2)S(C)(=O)=O)cc1` (stereo not given), with 0% (inactive).
Then `CN(C)c1ccc(O)c2c1CC1CC3[C@@H](N(C)C)C(=O)C(C(N)=O)=C(O)[C@]3(O)C(=O)C1=C2O` (stereo not given in full), with 0% (inactive); and `CC1(C)CNC(=O)CC(C)(C)N1O`, with 0% (inactive).
`O=C(c1c(F)cccc1F)N(Cc1ccccn1)C1CCCC1`: the inhibition was 1% (inactive).
Then `CC(=O)c1ccc(OCC(O)CN2CCN(Cc3ccc4c(c3)OCO4)CC2)cc1` (stereo not given), with 3% (inactive).
Under `CC1CCC(NC(=O)Cn2ncc3ccccc32)CC1` (stereo not given) stands 0% (inactive).
`O=C(NCc1cccnc1)c1cn(CCc2ccccc2)nn1`: the inhibition was 0% (inactive).
In the case of `Clc1ccc(-c2nnc3sc(-c4ccc(Br)o4)nn23)cc1`, the inhibition is 0% (inactive).
On to `CCOc1ncccc1C(=O)Nc1ccc(Cl)cc1`, for which the inhibition was 2% (inactive).
Under `COc1ccc(-n2cc(-c3ccccc3)c3c(N4CCN(CCO)CC4)ncnc32)cc1` stands 0% (inactive); under `COCC(=O)n1nc(NCc2ccc(OC)cc2)nc1NCc1ccc(OC)cc1`, 0% (inactive); under `Cc1cccc(C)c1NC(=O)N1CCN(C2CCCCC2)CC1`, 0% (inactive).
`COc1ccccc1NC(=O)c1oc2ccccc2c1NC(=O)c1cc(OC)c(OC)c(OC)c1`: the inhibition was 0% (inactive).
Consider `CCOC(=O)N1CCC(NC(=O)CS(=O)(=O)Cc2nc(-c3ccccc3C)oc2C)CC1`, for which the inhibition was 3% (inactive).
Regarding `C=CCn1c(-c2ccc(OC)cc2)nc2ccccc21`, the inhibition was 0% (inactive).
Then `CN(CCCC(=O)Nc1ccncc1)S(=O)(=O)c1ccc(Cl)cc1`, with 3% (inactive).
As for `COCCn1c(CN2CCN(c3ccccc3F)CC2)nc2c1c(=O)n(C)c(=O)n2C`, the inhibition was 6% (inactive).
On to `Cc1ccc(Cl)cc1N1CCN(C(=O)c2cn(C)c(=O)c3c2c2ccccc2n3C)CC1`, for which the inhibition is 3% (inactive).
Then `CN(C(=O)C(Cl)Cl)c1ccc(OC(=O)c2ccco2)cc1`, with 7% (inactive); and `Cc1ccc2c(c1)c1c3n2CC(=C2C(=O)OC(C)(C)OC2=O)NC3CCC1` (stereo not given), with 6% (inactive); and `COc1ccc(Cl)cc1S(=O)(=O)n1cnc2ccccc21`, with 1% (inactive).
Then `Cc1ccc(-n2c3c(cc(C(=O)O)c2=O)C(=O)CC(C)(C)C3)cc1`, with 3% (inactive); and `CC1(C)NC(=O)N(CC(O)CN2CCCC2)C1=O` (stereo not given), with 2% (inactive).
For the compound `Cc1ccccc1N1CC(c2nc3ccccc3[nH]2)CC1=O` (stereo not given), the inhibition is 0% (inactive).
Under `CC1(C)C(c2cccs2)=[N+]([O-])C2(CCCCC/C2=N\O)N1O` (stereo not given) stands 6% (inactive); under `O=C(NC1CCS(=O)(=O)C1)N1CCCCC1` (stereo not given), 7% (inactive); under `CCc1ccc2[nH]c(=O)c(C(c3nnnn3CC3CCCO3)N3CCCc4ccccc43)cc2c1` (stereo not given), 0% (inactive).
Then `O=C(Oc1ccccc1)c1cccc(COC(=O)c2cnccn2)c1`, with 5% (inactive); and `O=C1NC(c2ccccc2)(C(F)(F)F)SC2=NCCCN12` (stereo not given), with 0% (inactive); and `O=S(=O)(NCc1cn2ccccc2n1)c1cc(F)ccc1F`, with 2% (inactive).
Then `Cc1nn(-c2ccc(F)cc2)c2nc(N)c(C#N)c(-c3cccs3)c12`, with 6% (inactive); and `Cc1cccc(N(C)C(=S)Oc2ccc3ccccc3c2)c1`, with 7% (inactive).
On to `C#CCN(C)Cc1ccccc1`, for which the inhibition is 3% (inactive).
As for `COCC(=O)Nc1c(C(=O)Nc2ccccc2OC)oc2ccccc12`, the inhibition is 1% (inactive).
Under `CCOc1ccccc1-n1c(SCC(=O)NC2CCCC2)nnc1-c1ccoc1C` stands 1% (inactive).
For `COc1ccc(S(=O)(=O)N2CCCC(C(=O)N3CCCCCC3)C2)cc1` (stereo not given), the inhibition is 6% (inactive).

The record behind these values is PubChem BioAssay.
